Sampled rows, rich in hits. Any-hit rate of the full collection: about 14%.
A350 autofl: compound fluoresces in the Alexa 350 spectral region; AID 590; Compound autofluorescence, 340/450 nm, Alexa 350 dye-equivalents; active compounds read high; max dye-equivalent concentration, M; actives 11% (n = 59,000); in the data active = max dye-equivalent concentration above about 10 nM; inconclusive = mostly about 1.1 nM to 9.6 nM
AID923: qHTS Assay for Allosteric/Competitive Inhibitors of Caspase-1: Spectroscopic Profiling in AFC Spectral Region; compound fluorescence, AFC spectral region (405/520 nm); AID 923, 2007; actives 1.1% (n = 75,000); Potency, µM (series often up to 57.5 µM), actives largely listed as activators
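Titrations up to 57 uM read every 20 sec for 3 min (405/520 nm) with 50 nM caspase 1 and 5 uM Ac-WEHD-AFC, pH 7.5 HEPES buffer. Fluorescence-vs-time intercept gave baseline, scaled against on-plate AFC standard.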
4-MU autofl: compounds fluorescent in 4-MU spectral region. compound autofluorescence, 340/450 nm, 4-MU equivalents; active compounds read high. AID 589. actives 11% (n = 59,000). max dye-equivalent concentration, M; in the data active = max dye-equivalent concentration above about 10 nM; inconclusive = mostly about 1.1 nM to 9.6 nM
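Compounds in 100 mM Tris, pH 8.0, sat 15 min at room temperature before fluorescence was read at 340 nm excitation/450 nm emission; a per-plate six-point 4-MU standard curve converted signals to dye-equivalent concentration at each compound concentration.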
HADH2 inh: inhibitors of human HADH2 dehydrogenase | actives 3.4% (n = 73,000) | recombinant HADH2, NADH fluorescence, beta-hydroxybutyryl-CoA | Potency, µM (highest dose often 57.1 µM), most hits filed as inhibitors | AID 886 | Q99714; note: nearly all actives have a fitted effect of over 60% in size
Target sequence (Q99714 whole entry, looked up, one chain of several): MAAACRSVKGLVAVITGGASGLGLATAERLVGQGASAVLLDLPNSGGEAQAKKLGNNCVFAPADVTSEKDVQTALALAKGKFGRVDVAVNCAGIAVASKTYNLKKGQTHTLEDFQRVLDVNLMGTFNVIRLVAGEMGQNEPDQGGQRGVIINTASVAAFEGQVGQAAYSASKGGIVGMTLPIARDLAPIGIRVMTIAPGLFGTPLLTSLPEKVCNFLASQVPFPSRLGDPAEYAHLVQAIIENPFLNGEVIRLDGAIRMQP
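Activity measured as NADH fluorescence gain (360/450 nm), taken as the change between first and last reads of a 4-min kinetic run. Conditions: pH 9.0 Tris buffer, 20 nM E. coli-expressed His-tagged enzyme, 1 mM NAD+, 90 uM beta-hydroxybutyryl-CoA; 15-min compound preincubation.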
CRE-bla Fsk: alters forskolin-stimulated CRE reporter signaling in CHO cells. AID 662. Potency, µM (doses to about 38.2 µM), actives largely listed as activators. CHO CRE-bla reporter (cAMP response element driving beta-lactamase), forskolin EC10, beta-lactamase ratio. actives 2.5% (n = 71,000); active = well fitted activation curve with a large enough effect in the signal ratio, with a control signal flat, not every such curve was filed as active; inconclusive = small, poorly fitted or top-dose-only effect, or effect the other way, or a change in a side signal; the % refers to the signal ratio
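Cells were plated overnight at 37 °C, exposed to compound titrations plus EC10 NKH 477 for 3 h, then given CCF4 dye for 2 h at room temperature. Blue/green (460/530 nm) ratio was converted to %Activity and AC50 values calculated.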
HSD17B inh: blocks hydroxysteroid 17-beta dehydrogenase activity; recombinant HSD17B10, NADH fluorescence kinetic; Potency, µM (highest dose often 57.1 µM), usual class: inhibitors; actives 7.6% (n = 75,000);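 note: the protocol describes HADH2 (HSD17B10) and not the HSD17B4 of the title; nearly all actives have a fitted effect of over 70% in size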
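20 nM HADH2, pH 9.0 Tris/Tween; cpd preinc 15 min RT; start w/ 1 mM NAD+ + 90 uM b-hydroxybutyryl-CoA; kinetic fluor ex360/em450 q30s x 4 min; delta last-first.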
Of the large screens only hits and unclear results are named; the others gave an inactive call. Unless noted, calls come from the whole dose curve; as a rule, active = well fitted curve in the direction sought with a large enough effect; inconclusive = small, poorly fitted or top-dose-only effect, or another doubt; inactive = no such curve, though single readings can be large; an effect the other way counts as inactive or inconclusive.

CCOC(=O)N1CCC(NC(=O)c2cc(S(=O)(=O)N3CCCC3)cn2C)CC1	CRE-bla Fsk inconclusive
Nc1nnc(-c2ccncc2)s1	A350 autofl inconclusive, 4-MU autofl inconclusive, CRE-bla Fsk inconclusive, HSD17B inh 16µM
N#CC1=C2SCN(Cc3ccccc3)CN2C(=O)CC1c1cccs1 (stereo not drawn)	HADH2 inh 2µM, HSD17B inh inconclusive (no result: A350 autofl, 4-MU autofl)
Cc1cc(-n2c(C)cc(C(=O)CN3C(=O)NC4(CCCCC4C)C3=O)c2C)no1 (stereo not drawn)	none
CC(=O)Nc1nc(CC(C)C)cc(-c2ccco2)c1C#N	A350 autofl 1.03e-08M, 4-MU autofl inconclusive, HADH2 inh 25.1µM, CRE-bla Fsk inconclusive, HSD17B inh 25.1µM
COCCn1c(=S)[nH]c2cc(C(=O)N3CCC(C(N)=O)(N4CCCCC4)CC3)ccc2c1=O	A350 autofl 1.2e-08M, 4-MU autofl 1.3e-08M
Cc1ccc(Nc2oc(C)nc2C#N)cc1	A350 autofl inconclusive
O=C(CN1C(=O)NC2(CCSC2)C1=O)N1CCN(c2ccc(F)cc2)CC1 (stereo not drawn)	none
CCn1c(=O)c2cc(C(=O)N3CCN(C(=O)c4ccco4)CC3)sc2c2ccccc21	HADH2 inh inconclusive, CRE-bla Fsk 4µM, HSD17B inh 32µM (no result: A350 autofl, 4-MU autofl)
COc1ccc(-c2cn3ccccc3n2)cc1OC	A350 autofl inconclusive, 4-MU autofl inconclusive, HADH2 inh inconclusive, CRE-bla Fsk inconclusive, HSD17B inh 25µM
CN(C)c1oc(-c2ccccc2F)nc1C#N	HSD17B inh 25µM (no result: A350 autofl, 4-MU autofl)
CS(=O)(=O)N(CCc1ccccc1)CC(=O)N1CCCCC1	none
CCCCCc1c(O)c2ccccc2[nH]c1=O	HADH2 inh inconclusive, HSD17B inh 31.6µM
COC(=O)c1nc(-c2ccccc2)oc1N(C)C	A350 autofl 1.1e-07M, 4-MU autofl 1.3e-07M, HADH2 inh 25µM, CRE-bla Fsk inconclusive, HSD17B inh 25µM
Cc1cc(C)c2[nH]c(=O)c(C(c3nnnn3CC3CCCO3)N3CCCC(C)C3)cc2c1 (stereo not drawn)	A350 autofl 1.57e-08M, 4-MU autofl 1.6e-08M
Cc1cc(NS(=O)(=O)c2ccccc2)c(C)c(Cl)c1O	HADH2 inh 10µM, HSD17B inh inconclusive (no result: A350 autofl, 4-MU autofl)
CC1(C)CC(=O)C2=C(C1)Nc1ncnn1C2c1ccccn1 (stereo not drawn)	A350 autofl 2.2e-08M, 4-MU autofl 1.9e-08M
Cn1c(C(=O)NCc2cccs2)cc2c(=O)n(C)c3ccccc3c21	CRE-bla Fsk inconclusive, HSD17B inh inconclusive (no result: A350 autofl, 4-MU autofl)
COc1ccc2cc3cc(C(=O)Nc4ccc5c(c4)OCO5)oc3nc2c1	A350 autofl inconclusive, 4-MU autofl inconclusive, CRE-bla Fsk inconclusive
COc1ccc(OC)c(-c2nnc(SCC(=O)N3CCOCC3)o2)c1	A350 autofl inconclusive
O=S(=O)(c1cccs1)n1nnc2ccccc21	none (no result: A350 autofl, 4-MU autofl)
O=C(c1ccccc1)c1nnc(-c2ccccc2F)o1	none
COc1cc(CCC(=O)OCn2nnc3ccccc3c2=O)cc(OC)c1OC	none
CCOC(=O)N1CCN(C(=O)CCCn2c(=O)[nH]c3ccccc3c2=O)CC1	A350 autofl inconclusive, 4-MU autofl inconclusive, HSD17B inh 20µM
CCOC(=O)C1CCN(S(=O)(=O)c2cc(Br)cc3c2N(C(C)=O)C(C)C3)CC1 (stereo not drawn)	none
Cc1cccc(CNc2ncnc3ccc(-c4ccccc4CN(C)C)cc23)c1	none
CN(C(=O)c1cc2sccc2n1C)C1CCCCC1	none
Clc1ccc(-c2nnc(SCc3cn4ccsc4n3)n2CC2CCCO2)cc1 (stereo not drawn)	none
CC(C)(C)c1nn(-c2ccccc2)c2[nH]c(=O)c(CNCc3ccco3)cc12	HSD17B inh 32µM
COC(=O)[C@H](C)NC(=O)Nc1ccc(C)c(C)c1	A350 autofl 4.2e-08M, 4-MU autofl 3.2e-08M
Cc1ccccc1C(=O)c1ccc2c(c1)n(C)c(=O)n2C	none (no result: AID923, HADH2 inh, CRE-bla Fsk, HSD17B inh)
COc1ccc(CN2CCN(C(=O)CC(C)C)CC2)c2ccccc12	none
COc1cc(C(=O)NCCc2cn3ccccc3n2)cc(OC)c1OC	CRE-bla Fsk inconclusive (no result: A350 autofl, 4-MU autofl)
Cc1nc(N2CCN(Cc3ccc4c(c3)OCO4)CC2)c2oc3ccccc3c2n1	HADH2 inh inconclusive, CRE-bla Fsk 10µM, HSD17B inh inconclusive
O=C(CC1CC2CCC1C2)NCc1cccs1 (stereo not drawn)	A350 autofl inconclusive
COCCCn1c2nc3ccccc3nc2c2c(=O)n(-c3ccccc3OC)cnc21	A350 autofl 5.1e-07M, 4-MU autofl 3.9e-07M, CRE-bla Fsk 4µM
O=c1c2ccccc2c(C=Nc2ccc(Cl)cn2)c(O)n1-c1cc(Cl)ccc1N1CCOCC1	A350 autofl 1.6e-08M, 4-MU autofl 1.4e-08M
COc1ccc(C(=O)Cn2c(Br)nc3c2c(=O)n(C)c(=O)n3C)cc1	CRE-bla Fsk inconclusive
CN(C)S(=O)(=O)c1cccc(-c2cn3ccccc3n2)c1	CRE-bla Fsk inconclusive, HSD17B inh 20µM
COc1ccc2[nH]cc(CCNc3ncnc4ccc(-c5cccc(C#N)c5)cc34)c2c1	CRE-bla Fsk 2.51µM
O=C(Cc1c(O)c2ccccc2[nH]c1=O)NC1CCCCCC1	HSD17B inh inconclusive
CCCCCOC(=O)Cc1c(O)c2ccccc2[nH]c1=O	HSD17B inh 31.6µM
Nc1ncnc2nc(SCC(=O)N3CCN(c4ccccc4)CC3)[nH]c12	A350 autofl 1.1e-08M, 4-MU autofl inconclusive
COc1ccc2[nH]cc(CCNc3ccnc(-c4ccc(C(=O)N(C)C)cc4)n3)c2c1	CRE-bla Fsk 2.51µM
N#CC1=C(SCc2ccccc2)NC2=C(C(=O)CCC2)C1c1ccc2c(c1)OCO2 (stereo not drawn)	none (no result: AID923, HADH2 inh, CRE-bla Fsk, HSD17B inh)
Cc1nc(N2CCN(C(=O)c3ccco3)CC2)c2oc3ccccc3c2n1	A350 autofl inconclusive, CRE-bla Fsk 4µM
CCC(=O)N1CCCc2cc(S(=O)(=O)N3CCCc4ccccc43)ccc21	none
O=C1CC(c2cccs2)CC2=C1C(c1ccccc1)n1ncnc1N2 (stereo not drawn)	A350 autofl 1.9e-07M, 4-MU autofl 2.2e-07M, HADH2 inh inconclusive, HSD17B inh 25µM
CCCOc1ccc2oc(=O)c3c(c2c1)CCCN3C(=O)CN(C)Cc1ccccc1	A350 autofl 3.4e-08M, 4-MU autofl 2.7e-08M, CRE-bla Fsk inconclusive
